# Laboratory results reported in PubChem BioAssay AID1851 (National Center for Advancing Translational Sciences (NCATS), 2009).
# Hit rate of the full screen: of about 16,000 compounds, about 5,100 (32%) were called active. Not shown: some 25% with an inconclusive outcome. Some of the results follow. A number with no mark means an inactive call. Calls follow the shape of the dose curve; as a rule, active = well fitted curve in the direction sought with a large enough effect; inconclusive = small, poorly fitted or top-dose-only effect, or effect the other way; inactive = no such curve, though single readings can be large or run the other way.
# Target: Cytochrome P450 3A4 (Homo sapiens) (UniProt P08684)
# Experiment: Cytochrome panel assay with activity outcomes
# Conditions: recombinant CYP, pro-luciferin dealkylation, luminescence, p450-cyp3a4; series mostly up to 57.1 µM; activity, negative = inhibition: at the top concentration
# % is scaled to controls: 0 for no effect and ±100 for the full control effect.
# Sequence of Cytochrome P450 3A4 (Homo sapiens) (P08684 whole entry, looked up): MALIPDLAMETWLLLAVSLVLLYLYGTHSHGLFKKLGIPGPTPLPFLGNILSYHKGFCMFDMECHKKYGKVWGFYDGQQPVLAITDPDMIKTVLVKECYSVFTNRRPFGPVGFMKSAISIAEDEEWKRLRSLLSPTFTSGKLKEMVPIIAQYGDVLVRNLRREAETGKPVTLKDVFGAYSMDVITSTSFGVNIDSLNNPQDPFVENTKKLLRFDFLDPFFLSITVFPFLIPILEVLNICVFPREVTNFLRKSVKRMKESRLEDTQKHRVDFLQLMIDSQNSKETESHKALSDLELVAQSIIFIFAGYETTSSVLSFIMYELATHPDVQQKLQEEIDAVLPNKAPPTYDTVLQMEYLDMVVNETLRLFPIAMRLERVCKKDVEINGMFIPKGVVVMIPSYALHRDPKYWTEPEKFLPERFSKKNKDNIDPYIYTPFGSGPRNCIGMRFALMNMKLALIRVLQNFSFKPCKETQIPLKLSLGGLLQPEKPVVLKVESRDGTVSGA
Compound,"activity, negative = inhibition",AC50
O=C(Nc1ccccc1-c1nc2ccccc2[nH]1)c1ccc(S(=O)(=O)N2CCCCC2)cc1,-23.2% [at 2.29 µM],
NC(N)=[N+]1CCc2ccccc2C1,-1.96%,
Cn1c(N)nc2c(nc(OCc3ccccc3)n2[C@@H]2O[C@H](CO)[C@@H](O)[C@@H]2O)c1=O,-4.84% [at 11.4 µM],
Cc1cc(C)n(C(=O)c2cc3ccccc3c(=O)o2)n1,3.16%,
Cn1c[n+](C)cc1/C=N/O,-10.6%,
NNC(=O)CCSc1ccccc1,,3.98 µM (active)
COc1cc(OC)c(C2N(c3cc(C)on3)C(=O)C3CCCN32)cc1OC (stereo not drawn),-22.1%,
CC1CCN(C(=S)c2ccc(O)cc2)CC1,11.7% [at 2.29 µM],
O=[N+]([O-])c1ccc(CSCc2ccc(Cl)cc2)cc1,-19.8% [at 11.4 µM],
Cc1cc(OC(=O)c2cc(F)c(F)cc2Cl)nc(C)n1,3.45%,
O=C1CSC(c2ccccn2)N1c1ccc(Cl)c(Cl)c1 (stereo not drawn),11%,
CCNc1ccc(Br)cc(C(=O)/C=C/c2ccc3c(c2)OCO3)c1=O,,17.8 µM (active)
O=S(=O)(/N=C(\Sc1ccccc1)c1ccccc1)c1ccc(Cl)cc1,-0.323%,
Cc1ccccc1NC(=O)Cn1cnc2c1c(=O)n(C)c(=O)n2C,-10.9%,
Cc1ccc(-n2c3c(c(=O)[nH]c2=O)C(C(F)(F)F)(C(F)(F)F)NC(=O)N3)cc1,-3.33% [at 2.29 µM],
COc1ccccc1NC(=O)CN1CCN(c2ccccc2F)CC1,-29.9%,
O=C(CSc1ccccc1)Nc1ccc(N2CCN(c3ccccc3)CC2)c(F)c1,-8.27% [at 11.4 µM],
Cc1ccc(-c2ccc(/C=N/NC(=S)Nc3ccccc3)o2)cc1[N+](=O)[O-],,7.08 µM (active)
CO[C@H]1C[C@@H]2C[C@H](O)C[C@@H](CC(=O)O[C@@H](/C=C\CC(C)C)C[C@@H]3CC[C@H](C)[C@@H](C1)O3)O2,-7.29% [at 11.4 µM],
COCCn1c(=O)c(-c2ccc(Cl)cc2)nc2cnc(Nc3ccccc3)nc21,-29.4%,
CC1(C)C(=O)C(c2ccccc2)=C2CN3C(=O)N(CCc4ccccc4)C(=O)C3(Cc3ccccc3)C=C21 (stereo not drawn),,2 µM (active)

Compound,"activity, negative = inhibition",AC50
Cc1cc(NC(=O)COC(=O)c2ccc(S(=O)(=O)N3CCCc4ccccc43)cc2)no1,,0.891 µM (active)
COc1ccc(CC(=O)NC(=S)Nc2ccc(S(=O)(=O)NC(C)(C)C)cc2)cc1,,6.31 µM (active)
COC(=O)N1CCC2(CCCN(Cc3cc(C(F)(F)F)cc(C(F)(F)F)c3)C2)CC1,-0.66%,
O=C(COC(=O)c1cccc(S(=O)(=O)N2CCN(c3ccccc3)CC2)c1)NCc1ccco1,,12.6 µM (active)
C=CCSc1nnc(-c2cc3c(-c4ccccc4)nn(C)c3s2)n1C,,1.58 µM (active)
Cc1ccc(-n2ccc(=O)c(-c3ccnc(SCc4cccc(Cl)c4)n3)n2)cc1,,8.91 µM (active)
COC(=O)[C@@]1(Cc2ccc(F)cc2)[C@H]2c3cc(C(=O)N4CCCC4)n(Cc4ccc(Cl)c(C(F)(F)F)c4)c3C[C@H]2CN1C(=O)c1ccccc1,,2.51 µM (active)
CN(C)c1ncc2ncc(=O)n(CCC#N)c2n1,-17.1%,
CC(=O)NCCNc1ncnc2ccc(-c3ccccc3Cl)cc12,,15.8 µM (active)
CCCc1cc2c(n1CCc1ccc(Cl)cc1)C(C)C1CN(C(=O)c3ccccc3)C(C)(C(=O)OC)C21 (stereo not drawn),,5.01 µM (active)
Cc1nn(S(=O)(=O)c2cccs2)c(C)c1Sc1ccc([N+](=O)[O-])cc1,,2.82 µM (active)
CCOc1ccc(/C=N/Nc2nc(N3CCCC3)nc(N3CCCC3)n2)cc1OC,,12.6 µM (active)
C/C(CCC(=O)OC[C@@H]1O[C@H](C#Cc2ccccc2)C=C[C@@H]1Oc1ccc(C)cc1)=N/O[C@@H](C)CN1CCCc2nc(C)c(C)cc21,,3.98 µM (active)
COc1cccc(Cn2c(=O)c(-c3cc(F)cc(F)c3)nc3cnc(N4CCNCC4)nc32)c1,,25.1 µM (active)
COc1ccccc1N1CCN(Cc2cc(=O)n3ccsc3n2)CC1,-11%,
Cc1c(-n2cc(C(=O)c3cc(Cl)ccc3O)cc(C#N)c2=O)c(=O)n(-c2ccccc2)n1C,-17.2%,
COC(=O)c1c(-c2cc(OC)c(OC)c(OC)c2)c2ccc(OCc3ccccn3)cc2c(=O)n1-c1ccc(N)cc1,,0.398 µM (active)
C[C@H](NC(=O)Cn1cncn1)c1ccccc1,9.64%,
CC(C)NC(=O)N1CCC2(CC1)CCN(C(=O)c1cccn1C)CC2,-9.8%,
CN1CCN(c2ccnc(-c3ccoc3)n2)CC1,-2.76%,
COC(=O)[C@@]1(Cc2ccc(F)cc2)[C@H]2c3cc(C(=O)N4CCCC4)n(Cc4ccc(C)c(F)c4F)c3C[C@H]2CN1C(=O)c1ccccc1,,2.51 µM (active)

Compound,"activity, negative = inhibition",AC50
COc1ccc2[nH]cc(CCNc3ccnc(-c4ccc(N(C)C)cc4)n3)c2c1,,5.01 µM (active)
CN(C)C(=O)c1ccc(-c2nccc(NCc3cccnc3)n2)cc1,,15.8 µM (active)
O=C(c1csnn1)N1CCC[C@@]2(CCN(Cc3nccs3)C2)C1,,15.8 µM (active)
N#CC(c1ccc(Cl)cc1)c1nc2ccccc2nc1C(F)(F)F (stereo not drawn),15.3% [at 2.29 µM],
O=C(/C=C\NCC(=O)c1ccccc1)c1ccc(F)cc1,,14.1 µM (active)
COc1cccc(-n2ccnc2SCC(=O)Nc2nccs2)c1,,3.55 µM (active)
Cc1cc(C)n2nc(SCc3cc(=O)oc4ccc5ccccc5c34)nc2n1,,2.24 µM (active)
Cc1ccc(NC(=O)CSc2nnc(-c3ccncc3)o2)cc1,-3.56% [at 2.29 µM],
COC(=O)[C@@]1(Cc2ccc(F)cc2)[C@H]2c3cc(C(=O)N4CCCC4)n(Cc4ccc(OC(F)(F)F)cc4)c3C[C@H]2CN1C(=O)c1ccccc1,,2.51 µM (active)
O=C(O)CNC(=O)c1ccccc1O,-5.63% [at 11.4 µM],
COc1ccccc1CNc1ncnc2ccc(-c3ccc4c(c3)OCO4)cc12,,1.26 µM (active)
OCCn1cnc2c(SCc3ccccc3)ncnc21,-4.24% [at 11.4 µM],
Oc1ccc2ccccc2c1C=NCc1c(O)ccc2ccccc12,-15.3% [at 11.4 µM],
CCOC(=O)CC(NC(=O)c1cccs1)c1ccc(OCC)cc1 (stereo not drawn),-4.62%,
N#Cc1cccc(NC(=O)N2CCCC3(CCN(C(=O)c4cc(C(F)(F)F)cc(C(F)(F)F)c4)CC3)C2)c1,,10 µM (active)
COC(=O)[C@@]1(Cc2ccc(F)cc2)[C@H]2c3cc(C(=O)N4CCCC4)n(CCCNc4ncc(C(F)(F)F)cc4Cl)c3C[C@H]2CN1C(=O)c1ccccc1,,2.51 µM (active)
COc1ccc(Nc2ncc(C(=O)N3CCN(c4ccc(F)cc4)CC3)c3ccccc23)cc1,-5.25% [at 2.29 µM],
CCOC(=O)c1ccc(Cl)c(NC(=O)c2ccc(-c3ccccc3)cc2)c1,6.61% [at 11.4 µM],
COCCCNC(=O)C(=O)N/N=C/c1ccc(OCC(=O)Nc2cccc(Cl)c2C)c(OC)c1,7.9% [at 2.29 µM],
Cc1cc(NC(=O)c2ccco2)ccc1-n1cnnn1,,8.91 µM (active)
CN1CC[C@@]2(CCCN(C(=O)c3cccc(F)c3)C2)C1,-27.3%,

Compound,"activity, negative = inhibition",AC50
N#Cc1ccc(CN2CCC3(CC2)CCN(C(=O)c2cc(C(F)(F)F)cc(C(F)(F)F)c2)CC3)cc1,-6.44%,
CC(=O)NC1C(OCCOc2ccc(Cl)cc2Cl)OC(COC(C)=O)C(OC(C)=O)C1OC(C)=O (stereo not drawn),,14.1 µM (active)
O=C(O)CCC(=O)c1ccc2sc3ccccc3c2c1,-21.1% [at 11.4 µM],
Cc1cc(C)n(CC(=O)N/N=C/c2ccco2)n1,8.54%,
CCCNC(=O)CSc1nc(-c2cccs2)cc(C(F)(F)F)n1,,7.08 µM (active)
Cc1ccc(-n2ncc3c(=O)n(CC(=O)NCC4CCCO4)cnc32)cc1 (stereo not drawn),-21.5%,
O=C1CCCC=C1[C@@H](O)CCOC(c1ccccc1)(c1ccccc1)c1ccccc1,-80.3% [at 11.4 µM],
Cc1cccc(OCCCC(=O)Nc2ccccc2C(F)(F)F)c1,,14.1 µM (active)
O=S1(=O)C=C(SCc2cccc(Cl)c2)Nc2ccccc21,,2 µM (active)
CC(C)(C)n1ncc2c(=O)n(CC(=O)NCc3ccccc3Cl)cnc21,-27.1% [at 11.4 µM],
O=C1NC(=O)C(c2ccccc2)(c2ccccc2)N1,-9.15%,
CCOC(=O)C1=C(O)C(Nc2nccs2)(C(F)(F)F)N=C1C (stereo not drawn),,14.1 µM (active)
COc1cc(CNC(C)(C)CO)ccc1OCC(=O)Nc1ccc(Br)cc1,0.897% [at 2.29 µM],
CC(=O)NN1C(=O)/C(=C\c2ccc(C)cc2)SC1=S,-28%,
N[C@H](CCC(=O)NCC(=O)O)C(=O)O,-5.94%,
O=C(Nc1ccc2ccccc2c1)[C@@H]1C[C@H]1[C@@H](NP(=O)(c1ccccc1)c1ccccc1)c1ccccc1,-44.6%,
CC(C)NC[C@H](O)c1cc(O)cc(O)c1,,inactive
CN(C)S(=O)(=O)c1cc([N+](=O)[O-])ccc1N1CCCCCC1,,12.6 µM (active)
c1ccc(CNc2nc(-c3ccc4c(c3)OCO4)nc3ccccc23)cc1,,1 µM (active)
N#Cc1c(Cl)cccc1-n1ccnc1,,1 µM (active)
